{
  "source": "PubChem BioAssay AID1346378",
  "about": "(National Center for Advancing Translational Sciences (NCATS), 2018)",
  "note": "Out of some 420,000 compounds screened, about 540 (0.13%) were called active. Rule as the data show it: active = activity change below about -50%; inconclusive = mostly about -30% to -49%; inactive = weaker than that. Many of the other results were omitted from the sample, so actives are more common in it than they were.",
  "data": [
    {"target": "Phosphatidylinositol 4-kinase type 2-alpha (Homo sapiens) (UniProt Q9BTU6)", "sequence (Q9BTU6 whole entry, looked up)": "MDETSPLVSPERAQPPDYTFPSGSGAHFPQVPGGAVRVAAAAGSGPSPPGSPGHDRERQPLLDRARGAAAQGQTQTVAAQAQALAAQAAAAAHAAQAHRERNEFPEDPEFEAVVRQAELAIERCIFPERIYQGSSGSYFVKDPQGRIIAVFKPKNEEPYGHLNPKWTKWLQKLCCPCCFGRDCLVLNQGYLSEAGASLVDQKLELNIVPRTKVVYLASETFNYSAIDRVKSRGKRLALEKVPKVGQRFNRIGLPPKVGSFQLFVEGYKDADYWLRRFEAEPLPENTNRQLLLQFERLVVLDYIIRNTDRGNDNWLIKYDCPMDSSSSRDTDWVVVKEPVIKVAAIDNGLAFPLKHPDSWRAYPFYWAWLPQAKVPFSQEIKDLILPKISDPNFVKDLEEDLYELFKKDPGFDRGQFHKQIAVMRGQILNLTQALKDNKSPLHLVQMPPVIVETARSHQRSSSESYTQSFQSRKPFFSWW", "assay": "qHTS for small molecular inhibitors of PI4K2A;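 also: -100% = wells without enzyme as full effect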", "conditions": "purified PI4K2A, ADP-Glo luminescence, 1 h; at 76.9 µM, active compounds read low", "source_text": "The phosphatidylinositol 4-phosphate (PI4P) is emerging as a key regulator of lipid transfer in ER-membrane contact sites. The four different phosphatidylinositol 4-kinase (PI4K) enzymes generate PI4P in different membrane compartments supporting distinct cellular processes many of which are crucial for the maintenance of cellular integrity but also hijacked by intracellular pathogens. The goal of this screening project is to search for small molecular inhibitors of PI4K2A based on a high throughput screening strategy.The ADP-Glo assay was used as a starting point to develop a miniaturized version for HTS applications. To implement the HTS screen, the PI4K ADP-Glotrade mark Kinase assay (Promega, V9102) was miniaturized for the 1536-well format used at NCGC.\nFor the robotic screening, the ADP-Glo assay using the ADP-Glotrade mark Kinase Assay kit from Promega was miniaturized and optimized on 1536-well white solid bottom plates (Greiner Bio-one). The substrate, 1.2 mM PI, prepared in the assay buffer (40mM Tris pH7.5, 20mM MgCl2, 1mM EGTA, 0.4% Triton X-100, 0.5mM DTT, 0.5mg/ml BSA) and PI4K2A enzyme, diluted also in the assay buffer to 4ug/mL, were dispensed onto the plates in equal volumes (1microl/well), pinned with 23 nL/well tested compounds or control followed by dispensation of 1microl/well 300microM ATP. The plates were incubated for one hour. Then, 2 µL/well of ADP-Glo reagent was added and incubated for 40 minutes. Next, 4microL/well of Kinase Detection Buffer was added to the plates and incubated for additional 40 minutes. All incubation steps were performed at ambient temperature. The resulting luminescence signal was measured on Viewlux plate reader (PerkinElmer). Adenosine, a partial non-specific inhibitor, was used as a positive control at 100microM final concentration to assess the assay's quality and plate-to-plate reproducibility. We also used \"no enzyme\" control to gauge the assay's maximal potential inhibition (IC100).", "values": [
      {"compound": "O=C(O)c1ccc(-n2cccc2)cc1O", "activity change, negative = inhibition": "1.97% (inactive)"},
      {"compound": "COc1cc(C(=O)OC2CCOC2=O)c([N+](=O)[O-])cc1OC", "note": "(configuration not stated)", "activity change, negative = inhibition": "0.815% (inactive)"},
      {"compound": "O=C(Nc1ccccc1)c1ccc2c(c1)OCCCO2", "activity change, negative = inhibition": "-52.6% (active)"},
      {"compound": "Cc1[nH][nH]c(=O)c1C(c1ccc(-c2ccc(Cl)cc2)o1)c1c(C)[nH][nH]c1=O", "activity change, negative = inhibition": "-14% (inactive)"},
      {"compound": "CC1(C)OC[C@@H](COC(=O)CCc2ccc(OC[C@@H](O)CNCCNC(=O)N3CCOCC3)cc2)O1", "activity change, negative = inhibition": "2.53% (inactive)"},
      {"compound": "COC(=O)c1ccccc1NC(=O)c1cc(-c2ccccc2O)no1", "activity change, negative = inhibition": "-2.41% (inactive)"},
      {"compound": "O=C(OC1CCOC1=O)c1ccc(-c2nc3ccccc3s2)s1", "note": "(configuration not stated)", "activity change, negative = inhibition": "-52.4% (active)"},
      {"compound": "COc1cccc(C(=O)c2cc3ccc(O)cc3oc2=O)c1", "activity change, negative = inhibition": "-61.7% (active)"},
      {"compound": "CC(=O)Nc1ccc(NC(=O)c2cc3sccc3n2Cc2ccc(F)cc2)cc1", "activity change, negative = inhibition": "-0.493% (inactive)"},
      {"compound": "CCCCOc1ccc(CN2C(=O)C(=O)c3cc(Br)cc(C)c32)cc1OC", "activity change, negative = inhibition": "13% (inactive)"},
      {"compound": "Cc1ccc(Oc2c(C(F)(F)F)oc3c(CN4CCCCC4)c(O)ccc3c2=O)cc1", "activity change, negative = inhibition": "-2.18% (inactive)"},
      {"compound": "O=c1nc(N/N=C/c2ccco2)cn[nH]1", "activity change, negative = inhibition": "-22.5% (inactive)"},
      {"compound": "CCCC(=O)Nc1cc(C(=O)NCc2ccc(OC)cc2)ccc1S(=O)(=O)c1ccc(Cl)cc1", "activity change, negative = inhibition": "1.05% (inactive)"},
      {"compound": "O=C(C1CC1)N1CCc2cc(Br)cc(S(=O)(=O)N3CCN(c4ccccc4F)CC3)c21", "activity change, negative = inhibition": "-2.46% (inactive)"},
      {"compound": "CC(C)CNc1ncnc2c1nnn2C", "activity change, negative = inhibition": "1.45% (inactive)"},
      {"compound": "COc1ccccc1N1CCN(C2C(=O)c3ccccc3N2C(C)=O)CC1", "note": "(configuration not stated)", "activity change, negative = inhibition": "2.81% (inactive)"},
      {"compound": "Cc1ccc(NC(=O)Cn2cnc3nc4c(cc3c2=O)CCCC4)cc1Cl", "activity change, negative = inhibition": "2.6% (inactive)"},
      {"compound": "O=C(NCC(c1cccnc1)N1CCc2ccccc21)c1cccc(C(F)(F)F)c1", "note": "(configuration not stated)", "activity change, negative = inhibition": "-0.743% (inactive)"},
      {"compound": "Cc1ccc(C(=O)NCCSc2c(C)[nH]c3ccccc23)cc1C", "activity change, negative = inhibition": "-0.18% (inactive)"},
      {"compound": "NNC(=O)c1cnn(-c2ccccc2)c1C(F)(F)F", "activity change, negative = inhibition": "3.06% (inactive)"},
      {"compound": "CCOC(=O)c1cccc(NS(=O)(=O)c2cc(-c3cnc(C)o3)ccc2OC)c1", "activity change, negative = inhibition": "-9.3% (inactive)"},
      {"compound": "COc1cc(C(=O)Nc2ccc(-n3c(C)nc4ccccc4c3=O)cc2)cc(OC)c1OC", "activity change, negative = inhibition": "6.04% (inactive)"},
      {"compound": "CCOC(=O)c1ccc(-c2ccc(/C=C(\\C#N)C(=O)Nc3ccc(OCC)cc3)o2)cc1", "activity change, negative = inhibition": "-0.67% (inactive)"},
      {"compound": "CC(C)Oc1ccc(/C=N/NC(=O)c2nnn(-c3nonc3N)c2CN(C)C2CCCCC2)cc1", "activity change, negative = inhibition": "-0.0382% (inactive)"},
      {"compound": "CSc1ccccc1N1CCN(CCCCCC(=O)NC2CCCc3ccccc32)CC1", "note": "(configuration not stated)", "activity change, negative = inhibition": "3.17% (inactive)"},
      {"compound": "COc1ccc(OCCn2cc(C(=O)C3CCCCC3)c3ccccc32)cc1", "activity change, negative = inhibition": "-0.826% (inactive)"},
      {"compound": "Cc1ccccc1OCc1nc2c3cnn(-c4ccccc4F)c3ncn2n1", "activity change, negative = inhibition": "-3.76% (inactive)"},
      {"compound": "Cc1ccc(CCNC(=O)c2ccc3c(c2)N(Cc2cc(C)ccc2C)C(=O)c2ccccc2S3=O)cc1", "note": "(configuration not stated)", "activity change, negative = inhibition": "3.89% (inactive)"},
      {"compound": "CCOc1ccc(NS(=O)(=O)c2ccc(N)cc2)nn1", "activity change, negative = inhibition": "-1.1% (inactive)"},
      {"compound": "Cc1ccc(Cc2c(-c3ccco3)nc3ccc(Cl)cn23)cc1", "activity change, negative = inhibition": "-30% (inactive)"},
      {"compound": "Cc1nonc1C(=O)N/N=C/c1ccc(O)cc1", "activity change, negative = inhibition": "-107% (active)"},
      {"compound": "CCc1ccccc1NC(=O)c1sc2nc3c(cc2c1N)CN(Cc1ccccc1)CC3", "activity change, negative = inhibition": "-2.17% (inactive)"},
      {"compound": "CC(C)Sc1oc(-c2cccs2)nc1S(=O)(=O)c1ccc(Cl)cc1", "activity change, negative = inhibition": "2.5% (inactive)"},
      {"compound": "O=C(O)/C(=C/c1c(C(=O)O)[nH]c2cc(Cl)cc(Cl)c12)c1ccccc1", "activity change, negative = inhibition": "-3.01% (inactive)"},
      {"compound": "COC(=O)/C=C(/C)N", "activity change, negative = inhibition": "-1.85% (inactive)"},
      {"compound": "CC1=NN(c2ccc(Cl)c(C(=O)O)c2)C(=O)/C1=C/c1ccc(-c2ccccc2[N+](=O)[O-])o1", "activity change, negative = inhibition": "-58.6% (active)"},
      {"compound": "NC1CCN(O)C1=O", "note": "(configuration not stated)", "activity change, negative = inhibition": "0.196% (inactive)"},
      {"compound": "COc1ccc(C2=NC3(CCCCC3)N(CC(=O)Nc3ccc(C(C)C)cc3)C2=O)cc1", "activity change, negative = inhibition": "-3.85% (inactive)"},
      {"compound": "CCOC(=O)c1[nH]c(C)c(CCC(=O)N2CCN(c3ccccc3)CC2)c1C", "activity change, negative = inhibition": "-2.94% (inactive)"},
      {"compound": "O=C(CC1C(=O)N(c2ccccc2)C(=O)N1CCc1cccs1)Nc1ccc(F)cc1", "note": "(configuration not stated)", "activity change, negative = inhibition": "3.68% (inactive)"},
      {"compound": "CCCCNC(=O)c1ccc2c(c1)NC(=O)C(C(C)C)N2", "note": "(configuration not stated)", "activity change, negative = inhibition": "-1.85% (inactive)"},
      {"compound": "O=C(OCC(O)CO)c1ccccc1Nc1ccnc2c(C(F)(F)F)cccc12", "note": "(configuration not stated)", "activity change, negative = inhibition": "0.766% (inactive)"}
    ]}
  ]
}
